Most compounds without a hit are left out; they make up all but 10% or so of the library.
PNC assembly inh: inhibitors of perinucleolar compartment assembly. PC3M PTB-GFP, PNC prevalence imaging, 16 h; active compounds read low. 140,000 tested, 3.1% active. AID 2417. activity change (PNC), negative = inhibition, % at 10 µM;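 active = readout at or below -70, meaning at least 70% loss of cells showing the perinucleolar compartment, a nuclear body marking cancer cells; inconclusive = readout between -30 and a set limit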;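 also: plate controls were DMSO wells for no effect and camptothecin positive control wells for full effect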
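Read-out is percentage of cells bearing a perinucleolar compartment, from automated 20x imaging of fixed, Hoechst-stained PC3M PTB-GFP cells. Cells were seeded 4 h, then exposed 16 h to compound (23 nl of library stock) in duplicate plates.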
ALOX12 inhib: 12-hLO (ALOX12) enzyme inhibition | P18054 | purified 12-hLO, xylenol orange hydroperoxide absorbance | Potency, µM (doses to about 57.1 µM), inactives show top-dose activity change, negative = inhibition, usual class: inhibitors | 150,000 tested, 0.12% active | AID 1452; also: potency is read from the fitted curve at half-maximal effect; nearly all actives have a fitted effect of over 55% in size
Target sequence (P18054 whole entry, looked up): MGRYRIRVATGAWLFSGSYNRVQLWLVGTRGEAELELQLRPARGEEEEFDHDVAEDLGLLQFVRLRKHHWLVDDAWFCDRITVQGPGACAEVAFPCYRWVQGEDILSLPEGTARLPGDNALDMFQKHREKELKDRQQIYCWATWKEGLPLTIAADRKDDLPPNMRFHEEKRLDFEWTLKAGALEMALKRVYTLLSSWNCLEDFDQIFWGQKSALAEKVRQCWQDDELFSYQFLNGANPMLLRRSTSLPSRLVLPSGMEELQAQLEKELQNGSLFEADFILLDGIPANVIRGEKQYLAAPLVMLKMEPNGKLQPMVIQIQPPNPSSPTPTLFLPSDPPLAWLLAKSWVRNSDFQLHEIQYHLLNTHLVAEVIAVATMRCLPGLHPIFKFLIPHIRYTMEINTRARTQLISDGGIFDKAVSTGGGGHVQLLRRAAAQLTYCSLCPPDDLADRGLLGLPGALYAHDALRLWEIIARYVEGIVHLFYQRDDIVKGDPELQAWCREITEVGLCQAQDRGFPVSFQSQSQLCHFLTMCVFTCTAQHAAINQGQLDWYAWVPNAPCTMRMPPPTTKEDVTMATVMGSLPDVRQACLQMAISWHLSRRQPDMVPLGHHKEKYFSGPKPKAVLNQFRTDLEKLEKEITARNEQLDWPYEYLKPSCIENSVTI
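150 nM 12hLO, 25 mM Hepes pH 7.0 + 0.01% Triton X-100; cpd preinc 15 min RT; 40 uM arachidonic acid, 30 min RT; Fe-XO 30 min; A573/A405 ratio as read-out.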
HPGD inh: HPGD (human) dehydrogenase inhibition; P15428; purified HPGD, NADH fluorescence kinetic, PGE2 substrate; Potency, µM, inactives show at the highest dose activity change, negative = inhibition, most hits filed as inhibitors; 150,000 tested, 4.3% active; AID 894; active = well fitted inhibition curve with a large enough effect, not every such curve was filed as active; inconclusive = small, poorly fitted or top-dose-only effect, or another doubt; inactive = no such curve, though single readings can be large or run the other way; also: potency is read from the fitted curve at half-maximal effect
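NADH formation kinetics: reaction with 30 uM PGE2 and 1 mM NAD+ (final), 20 nM enzyme, Tris-HCl pH 8 with Tween 20, after 15 min compound preincubation at room temperature. Fluorescence change, last versus first of five reads.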
ALDH1A1 inh: ALDH1A1 (human) enzyme inhibition. 220,000 tested, 7.3% active. Potency, µM (titrated, usually from 75.3 µM), for the others: top-dose activity, negative = inhibition, hits mostly inhibitors. P00352. Purified ALDH1A1, NADH fluorescence, propionaldehyde substrate. AID 1030; active = well fitted inhibition curve with a large enough effect, not every such curve was filed as active; inconclusive = small, poorly fitted or top-dose-only effect, or another doubt; inactive = no such curve, though single readings can be large or run the other way;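 also: potency is read from the fitted curve at half-maximal effect; plate controls were no enzyme wells and a reference inhibitor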
GLA inh pH 4.5: blocks human alpha-galactosidase A at pH 4.5; P06280; purified enzyme, 4-MU-alpha-Gal fluorescence, pH 4.5; activity change, negative = inhibition, % at 105 µM; 230,000 tested, under 10 active; AID 1467;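 also: 0% = full activity with enzyme and -100% = basal without enzyme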
aGal spleen mod: alpha-galactosidase A (human) modulation | human spleen homogenate, 4MU-alpha-Gal fluorescence, 40 min | AID 2107 | P06280 | 240,000 tested, 0.008% active | Potency, µM (highest dose often 80 µM), without a hit: top-dose activity change, negative = inhibition, actives largely listed as inhibitors;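 also: potency is read from the fitted curve at half-maximal effect; 0% = enzyme with vehicle and -100% = no enzyme basal signal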
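Human spleen homogenate (1 ug) as enzyme source, 4-methylumbelliferyl-alpha-D-galactopyranoside 1 mM final, citrate/phosphate pH 5.0 with 0.01% Tween-20. Compounds 40 min at 37C, NaOH/glycine stop; fluorescence Ex 365/Em 440, Hill-fit AC50.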
Numbers without * were called inactive; [ ] = dose if it differs, or a comment. Unless noted, calls follow the shape of the dose curve; as a rule, active = well fitted curve in the direction sought with a large enough effect; inconclusive = small, poorly fitted or top-dose-only effect, or another doubt; inactive = no such curve, though single readings can be large; an effect the other way counts as inactive or inconclusive. Unless noted, % is scaled to controls: 0 for no effect and ±100 for the full control effect.

CCN1CCN(CCCNC(=O)c2cn(CCOC)c(=O)c3c2c2ccccc2n3C)CC1 was read as PNC assembly inh -100.8*, ALOX12 inhib 0.1%, HPGD inh inconclusive, ALDH1A1 inh inconclusive, GLA inh pH 4.5 -1.1 and aGal spleen mod inconclusive.
`CCOc1ccc(Nc2cc(=O)oc3ccccc23)cc1` gave PNC assembly inh -28.9, ALOX12 inhib -0.2%, HPGD inh inconclusive, ALDH1A1 inh inconclusive, GLA inh pH 4.5 15.4 and aGal spleen mod 10.5%.
CO[C@@H]1COC(=O)[C@H](COCc2ccccc2)NC(=O)C/C=C\[C@@H](C)[C@H](OC)COC(=O)[C@H](COCc2ccccc2)NC(=O)C/C=C\[C@H]1C was read as ALDH1A1 inh 1.8%[13.5 µM] and aGal spleen mod -7.3%[17.5 µM].
For CC(=O)CSc1nsc(SCC(C)=O)c1C#N the results were PNC assembly inh 152.7, ALOX12 inhib -9.0%, HPGD inh inconclusive, ALDH1A1 inh 28.2µM*, GLA inh pH 4.5 1.1 and aGal spleen mod 6.9%.
O=C1c2ccccc2C(=O)C12OC2c1ccc(Cl)cc1Cl (stereo not drawn) was read as PNC assembly inh -23.8, ALOX12 inhib 1.1%, HPGD inh -18.2%, ALDH1A1 inh 25.1µM*, GLA inh pH 4.5 -6.6 and aGal spleen mod -6.3%.
`CCc1cc(SC#N)cc(C)c1N` gave ALDH1A1 inh inconclusive, GLA inh pH 4.5 -1.6 and aGal spleen mod -2.6%.
O=C(Cc1ccccc1)NCC1CCCO1 (stereo not drawn) was read as PNC assembly inh 34.7, ALOX12 inhib -2.5%, HPGD inh -27.4%, ALDH1A1 inh 4.0%, GLA inh pH 4.5 0.0 and aGal spleen mod -5.6%.
`Cc1nc(SCc2ccccc2)c([N+](=O)[O-])[nH]1` gave PNC assembly inh -107.3*, ALOX12 inhib -1.9%, HPGD inh -11.1%, ALDH1A1 inh inconclusive, GLA inh pH 4.5 -4.9 and aGal spleen mod -0.5%.
Screening O=C(CN(C(=O)c1csnn1)c1cccc2ccccc12)NC1CCCC1 returned ALDH1A1 inh 0.0%, GLA inh pH 4.5 -9.2 and aGal spleen mod 10.1%.
For CCn1c(-c2ccccc2SC)n[nH]c1=S the results were ALDH1A1 inh -2.4%, GLA inh pH 4.5 2.6 and aGal spleen mod 3.1%.
For O=C(N/N=C/c1ccco1)c1cc(-c2cccc(Br)c2)nc2ccccc12 the results were PNC assembly inh 0.4, ALOX12 inhib -9.1%, HPGD inh inconclusive, ALDH1A1 inh -2.0%, GLA inh pH 4.5 1.2 and aGal spleen mod -3.1%.
For Cc1ccc(-c2cc(C(F)F)n3ncc(C(=O)N4CCCc5ccccc54)c3n2)cc1 the results were PNC assembly inh -100.0*, ALOX12 inhib 5.8%, HPGD inh -15.1%, ALDH1A1 inh -1.4%, GLA inh pH 4.5 3.9 and aGal spleen mod -1.3%.
CCOC(=O)c1ccc(NC(=O)CC2Sc3ncnn3C2=O)cc1 (stereo not drawn) was read as PNC assembly inh inconclusive, ALOX12 inhib -1.2%, HPGD inh 15.8µM*, ALDH1A1 inh 1µM*, GLA inh pH 4.5 7.3 and aGal spleen mod 5.5%.
`O=C(COc1ccccc1Cl)N(Cc1ccco1)C1CCS(=O)(=O)C1` (stereo not drawn) gave PNC assembly inh -111.1*, ALOX12 inhib 0.1%, ALDH1A1 inh 23.9%, GLA inh pH 4.5 -0.2 and aGal spleen mod 0.7%.
For O=C1C2C3c4ccccc4C(c4ccccc43)C2c2nc3ccccc3n21 (stereo not drawn) the results were PNC assembly inh -100.0*, ALOX12 inhib 0.5%, HPGD inh -5.2%, ALDH1A1 inh 0.1%, GLA inh pH 4.5 -7.8 and aGal spleen mod 4.4%.
`CCOC(=O)CCc1c(C)n[nH]c1C` gave ALDH1A1 inh -0.1%, GLA inh pH 4.5 2.2 and aGal spleen mod -2.8%.
For O=C(O)C1C2C=CC(O2)C1C(=O)NCc1ccc(Cl)cc1 (stereo not drawn) the results were PNC assembly inh -130.7*, ALOX12 inhib -0.4%, HPGD inh 6.4%, ALDH1A1 inh 3.3%, GLA inh pH 4.5 9.3 and aGal spleen mod -2.0%.
FC(F)Oc1ccc(NC(=S)Nn2cnnc2)cc1 was read as ALDH1A1 inh 7.94µM*, GLA inh pH 4.5 -0.7 and aGal spleen mod -1.4%.
`Cc1cc(C)c(NC(=O)C[C@H](CC(=O)O)c2cccc3ccccc23)c(C(=O)N2CCC3(CCCC3)CC2)c1` gave ALOX12 inhib -4.7%, HPGD inh 9.8%, ALDH1A1 inh -8.4%, GLA inh pH 4.5 1.1 and aGal spleen mod 18.0%.
`O=C(c1ccco1)N1CCN(c2nc(C3CC3)nc3c2nnn3Cc2ccccc2Cl)CC1` gave PNC assembly inh -12.8, ALOX12 inhib -4.3%, HPGD inh inconclusive, ALDH1A1 inh inconclusive, GLA inh pH 4.5 -29.9 and aGal spleen mod -8.3%.
`CCOC(=O)CCNC(=O)c1ccccc1Br` gave PNC assembly inh -0.3, ALOX12 inhib 0.7%, HPGD inh 17.8µM*, ALDH1A1 inh 4.3%, GLA inh pH 4.5 8.3 and aGal spleen mod 5.7%.
Screening CC(C)[C@H](NC(=O)NC1CCCC1)C(=O)O returned PNC assembly inh 20.8, ALOX12 inhib 3.1%, HPGD inh -1.6%, ALDH1A1 inh 17.7%, GLA inh pH 4.5 -3.4 and aGal spleen mod -1.4%.
C[C@@](N)(C(=O)O)c1ccc(S(=O)(=O)O)cc1 was read as ALOX12 inhib -3.3%, HPGD inh -2.0%, ALDH1A1 inh -4.8%, GLA inh pH 4.5 -26.9 and aGal spleen mod -1.3%.
Screening O=C(CSc1nnc(-c2cccs2)o1)N1CCCCC1 returned PNC assembly inh 29.2, ALOX12 inhib -0.8%, HPGD inh 25.1µM*, ALDH1A1 inh inconclusive, GLA inh pH 4.5 -0.2 and aGal spleen mod 4.8%.
For COc1ccccc1-n1c(SCC(=O)Nc2ccc(C)cc2)nc(O)cc1=O the results were PNC assembly inh 14.4, ALOX12 inhib 0.0794µM*, HPGD inh -13.3%, ALDH1A1 inh inconclusive, GLA inh pH 4.5 0.5 and aGal spleen mod 9.7%.
`Cc1ccc(C2CC2c2n[nH]c(=S)n2-c2cccc(Cl)c2)cc1` (stereo not drawn) gave PNC assembly inh inconclusive, ALOX12 inhib inconclusive, HPGD inh inconclusive, ALDH1A1 inh -2.4%, GLA inh pH 4.5 -13.8 and aGal spleen mod 3.0%.

Source: PubChem BioAssay
